This note sets out measurements from PubChem BioAssay (Tox21).

Records with an inconclusive call do not appear. Values without a mark were called inactive. Activity calls are given as the source filed them. The call rests on the fitted dose curve; in most records, active means well fitted cell-killing curve with a large enough effect in the repeat runs; inconclusive means weak or mixed curves, or effect the other way; inactive means flat fitted curve, though single readings scatter.

The nature of assay [1]: cAMP Responsive Elements (CRE) small molecule antagonists, cell-based qHTS assay: qHTS cell viability counter screen (AID 2060913). Further: nearly all actives have a fitted effect of over 40% in size. Further: potency means the concentration at half of the fitted maximal effect. Summed up:
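HEK293T CRE-bla, 2,000 cells/well, 18 h preincubation; cpd in DMSO + NKH477 0.25 uM final, 3 h 37 C/5% CO2; LiveBLAzer 2 h RT, then CellTiter-Glo 30 min RT, luminescence.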

Assay [2] in a line: cAMP Responsive Elements (CRE) small molecule agonists, cell-based qHTS assay: qHTS cell viability counter screen (AID 2060914). Further: nearly all actives have a fitted effect of over 50% in size. Summed up:
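Luminescence read-out (CellTiter-Glo, 30 min RT) of ATP-based viability in CRE-bla HEK 293T cells, run in the same wells as the β-lactamase reporter assay after 3 h compound treatment at 37 °C.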
(In qHTS, concentration-response curves come from the screen itself.)
On the % scale 0 is the no-effect control and ±100 the full control effect.

Take `NC(=O)CC[C@@H]1NC(=O)[C@H](Cc2ccccc2)NC(=O)[C@H](Cc2ccc(O)cc2)NC(=O)CCSSC[C@@H](C(=O)N2CCC[C@H]2C(=O)N[C@@H](CCCN=C(N)N)C(=O)NCC(N)=O)NC(=O)[C@H](CC(N)=O)NC1=O`: the Potency result in assay [1] and in assay [2] was “inactive” throughout.
For `CC(C)(c1ccc(O)cc1)c1ccc(O)cc1`, the Potency entry in assay [1] and in assay [2] was “inactive” each time.
In the case of `CNCc1ccccc1`, the Potency result in assay [1] and in assay [2] was “inactive” in each case.
As to `CC(C)C1OCCN1CCOC(=O)NCCCCCCNC(=O)OCCN1CCOC1C(C)C` (centres undefined), the Potency result in assay [1] and in assay [2] was “inactive” each time.
`C=C(C)[C@@H]1CC=C(C)C(=O)C1`: the Potency result in assay [1] and in assay [2] was “inactive” throughout.
In the case of `Oc1cccc2cc3cccc(O)c3c(O)c12`, the Potency entry in assay [1] and in assay [2] was “inactive” each time.
As to `CCCCCCCC/C=C\CCCCCCCC(=O)N(CCO)CCO`, the Potency entry in assay [1] and in assay [2] was “inactive” each time.
With `C#CC(O)CCCCC` (centres undefined), the Potency entry in assay [1] and in assay [2] was “inactive” throughout.
Regarding `c1ccc2sc(SN(C3CCCCC3)C3CCCCC3)nc2c1`, the Potency entry in assay [1] and in assay [2] was “inactive” throughout.
For the compound `N=C(N)N1CCc2ccccc2C1`, the viability change, negative = cytotoxic in assay [1] is -0.283% [at 8.39 µM]. Also, the activity change, negative = cytotoxicity in assay [2] was 2.66% [at 8.39 µM].
As for `O=C1OC2(c3ccc(O)cc3Oc3cc(O)ccc32)c2ccc(N=C=S)cc21`, the Potency result in assay [1] and in assay [2] was “inactive” throughout.
As to `CN1CCC[C@H]1c1cccnc1`, the Potency entry in assay [1] and in assay [2] was “inactive” in each case.
Turning to `CCCOC(=O)c1ccc(C(=O)OCCC)nc1`, the Potency entry in assay [1] and in assay [2] was “inactive” each time.
Take `C=CC(=O)OCCOC1C2CCC1C1CC=CC12` (centres undefined): in assay [1], the viability change, negative = cytotoxic is 9.26% [at 18.9 µM]. Moreover, the activity change, negative = cytotoxicity in assay [2] was -3.05% [at 18.9 µM].
`CCCCCCCCCCCCCC(=O)OC`: the Potency result in assay [1] and in assay [2] was “inactive” in each case.
Regarding `C[C@]12C=CC(=O)C=C1CC[C@@H]1[C@@H]2C(=O)C[C@@]2(C)[C@H]1CC[C@]2(O)C(=O)CO`, the Potency entry in assay [1] and in assay [2] was “inactive” in each case.
Take `C=CC(=O)OCCC#N`: the Potency result in assay [1] and in assay [2] was “inactive” each time.
On to `CCCCCCOC(=O)CCC`, for which the Potency result in assay [1] and in assay [2] was “inactive” throughout.
`N=C1C=CC(=C(c2ccc(N)cc2)c2ccc(N)cc2)C=C1`: the Potency in assay [1] was 50.8 µM (active). Further, in assay [2], the Potency result was “inactive”.
On to `CC(C)(C)c1ccc(C(=O)CCCCl)cc1`, for which the Potency entry in assay [1] and in assay [2] was “inactive” in each case.
With `C=CC1CO1` (centres undefined), the Potency result in assay [1] and in assay [2] was “inactive” each time.
On to `C=C(C)[C@H]1CC=C(C)C(=O)C1`, for which the Potency entry in assay [1] and in assay [2] was “inactive” each time.
In the case of `CCCC(CC)c1ccccc1` (centres undefined), the Potency result in assay [1] and in assay [2] was “inactive” each time.
`CCCCOCCOCCO`: the Potency result in assay [1] and in assay [2] was “inactive” throughout.
Consider `CC(C)CCOC(=O)/C=C/c1ccccc1`, for which the Potency entry in assay [1] and in assay [2] was “inactive” in each case.
As to `O=C(O)c1cccnc1C(=O)O`, the Potency result in assay [1] and in assay [2] was “inactive” throughout.
Take `CC(=O)/C=C/c1ccco1`: the Potency entry in assay [1] and in assay [2] was “inactive” each time.
Regarding `CC(=O)Nc1ccc(C)c(Cl)c1`, the Potency result in assay [1] and in assay [2] was “inactive” throughout.
On to `CCCCOC(=O)CC`, for which the Potency result in assay [1] and in assay [2] was “inactive” in each case.
As to `CC(O)CCCCn1c(=O)c2c(ncn2C)n(C)c1=O` (centres undefined), the Potency entry in assay [1] and in assay [2] was “inactive” each time.
With `Cc1cc2c(s1)Nc1ccccc1N=C2N1CCN(C)CC1`, the Potency result in assay [1] and in assay [2] was “inactive” in each case.
As to `Nc1c(NC/C=C\COc2cc(CN3CCCCC3)ccn2)c(=O)c1=O`, in assay [1], the viability change, negative = cytotoxic was -0.847% [at 18.9 µM]. Further, the activity change, negative = cytotoxicity in assay [2] is 0.246% [at 18.9 µM].
On to `Cc1cc(NS(=O)(=O)c2ccc(N)cc2)no1`, for which the Potency entry in assay [1] and in assay [2] was “inactive” each time.
As to `O=[N+]([O-])c1ccc2nc[nH]c2c1`, the Potency result in assay [1] and in assay [2] was “inactive” each time.
For `COc1cc(C(C)(C)C)c(O)c(C(C)(C)C)c1`, the Potency entry in assay [1] and in assay [2] was “inactive” each time.
On to `O=CCCCC=O`, for which the Potency result in assay [1] and in assay [2] was “inactive” in each case.
Take `Clc1nc(Cl)c(Cl)c(Cl)c1Cl`: the Potency entry in assay [1] and in assay [2] was “inactive” each time.
With `CCCCC1C(=O)N(c2ccccc2)N(c2ccccc2)C1=O`, the Potency result in assay [1] and in assay [2] was “inactive” throughout.
In the case of `COC(C)(C)CCCC(C)CC=O` (centres undefined), the Potency result in assay [1] and in assay [2] was “inactive” each time.
Turning to `CCCCCCCCCC(=O)N(C)C`, the Potency entry in assay [1] and in assay [2] was “inactive” throughout.
On to `N#CCCNCCC#N`, for which the Potency entry in assay [1] and in assay [2] was “inactive” throughout.
In the case of `C=C(C)C(=O)OCCN(CC)CC`, the Potency result in assay [1] and in assay [2] was “inactive” in each case.
On to `O=C(O)CCNC(=O)c1ccccc1`, for which the Potency result in assay [1] and in assay [2] was “inactive” in each case.
`Nc1ccc2cc(S(=O)(=O)O)ccc2c1`: the Potency entry in assay [1] and in assay [2] was “inactive” in each case.
For `COc1ccc(C(=O)c2ccc(C)cc2)c(O)c1`, the Potency entry in assay [1] and in assay [2] was “inactive” throughout.
With `COCCO`, the Potency entry in assay [1] and in assay [2] was “inactive” in each case.
On to `O=C(Cl)c1c(Cl)cccc1Cl`, for which the Potency entry in assay [1] and in assay [2] was “inactive” each time.
Take `Cc1ccc(O)c(O)c1`: the Potency entry in assay [1] and in assay [2] was “inactive” in each case.
Consider `CC(CSC(=O)c1ccccc1)C(=O)N1C[C@@H](Sc2ccccc2)C[C@H]1C(=O)O` (some centres undefined), for which the viability change, negative = cytotoxic in assay [1] is 1.17% [at 18.9 µM]. For the same compound, the activity change, negative = cytotoxicity in assay [2] was -0.289% [at 18.9 µM].
On to `CCOc1ccc(N=Nc2ccc(/C=C/c3ccc(N=Nc4ccc(OCC)cc4)cc3S(=O)(=O)O)c(S(=O)(=O)O)c2)cc1`, for which the Potency result in assay [1] and in assay [2] was “inactive” each time.
In the case of `O=C1c2ccccc2C(=O)N1CO`, the Potency result in assay [1] and in assay [2] was “inactive” throughout.
Turning to `CCCCC(CC)C(=O)OCCOCCOCCOC(=O)C(CC)CCCC` (centres undefined), the Potency entry in assay [1] and in assay [2] was “inactive” throughout.
As for `Cc1cccc(C)c1O`, the Potency result in assay [1] and in assay [2] was “inactive” each time.
`N[C@@H]1CONC1=O`: the Potency entry in assay [1] and in assay [2] was “inactive” in each case.
For the compound `Cc1ccccc1OCC(O)CO` (centres undefined), the Potency entry in assay [1] and in assay [2] was “inactive” in each case.
`CCCCC(CC)CN1CN(CC(CC)CCCC)CC(C)(N)C1` (centres undefined): the Potency result in assay [1] and in assay [2] was “inactive” throughout.
Consider `CC(C)CCOCCC(C)C`, for which the Potency entry in assay [1] and in assay [2] was “inactive” in each case.
